# Results published in the supplement of paper PMC6555819.
# Assays:
# Test in all cases: PBM binding z-score (relative to random genomic background probes); higher = stronger binding; sequences stand for … in GC…GCGATTGACAGCGTAGAATGAAGG
# [1] = test system: FXR:RXRa (NR concentration 270 nM, RXRa partner concentration 90 nM)
# In short: (§1)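 Binding buffer was PBS pH 7.4 with 2% milk, 0.02% Triton X-100, 1 mM DTT, 0.2 mg/mL BSA and 0.4 mg/ml salmon testes DNA. In it, ligand-free nuclear receptor dimers were incubated 1 h on custom Agilent 4×180K protein-binding microarrays carrying double-stranded probes. Antibodies against each partner (one per run) detected binding, and z-scores were calculated against random background probes after regression normalization of scanned fluorescence.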
# [2] = test system: LXRa:RXRa (NR concentration 270 nM, RXRa partner concentration 90 nM)
# In short: as §1
# [3] = test system: LXRa homodimer (NR concentration 270 nM)
# In short: as §1
# [4] = test system: LXRb:RXRa (NR concentration 270 nM, RXRa partner concentration 90 nM)
# In short: as §1
# [5] = test system: LXRb homodimer (NR concentration 270 nM)
# In short: as §1
# [6] = test system: PPARa:RXRa (NR concentration 270 nM, RXRa partner concentration 90 nM)
# In short: as §1
# [7] = test system: PPARg:RXRa (NR concentration 180 nM, RXRa partner concentration 90 nM)
# In short: as §1
# [8] = test system: PPARg:RXRa 270nM:90nM, anti-RXR (NR concentration 270 nM, RXRa partner concentration 90 nM)
# In short: as §1
# [9] = test system: PPARg:RXRa 30nM:10nM, anti-RXR (NR concentration 30 nM, RXRa partner concentration 10 nM)
# In short: as §1
# [10] = test system: PPARg:RXRa 90nM:30nM, anti-RXR (NR concentration 90 nM, RXRa partner concentration 30 nM)
# In short: as §1
Sequence,PBM binding z-score [1],PBM binding z-score [2],PBM binding z-score [3],PBM binding z-score [4],PBM binding z-score [5],PBM binding z-score [6],PBM binding z-score [7],PBM binding z-score [8],PBM binding z-score [9],PBM binding z-score [10]
TAATATAGGTAAATGCTAGGTGAAAGTCCGATCT,0.659,0.683,0.391,0.477,0.54,2.09,2.64,2.55,1.74,1.99
CTCGAAAGGTCGGTTGACGTGAGTATACGGATAA,1.71,1.46,0.0257,1.44,0.0927,2.2,0.565,0.822,0.194,0.528
GCGACTGGGGCAAAGCGGGTTACCATAAGGTTGG,0.373,-0.0696,-0.512,0.27,-0.709,1.42,1.15,1.47,-0.245,0.845
TCGAGTATGTTAGGGGCATTCAGAATGGCGTCGA,0.201,0.198,-0.264,0.596,-0.345,0.669,0.0373,0.882,0.884,1.02
GCGACTGGGTCAAAGCAGGTTACCATAAGGTTGG,3.12,3.67,-0.265,2.21,-0.807,4.27,4.75,4.75,2.08,3.49
GCTGCTAGGTCAACTGACGGTCAGCTAAAGCTCG,4.79,3.96,1.36,2.5,0.152,3.92,2.88,3.37,0.824,2.14
GCGACTGGGGCATAGCAGGTTACCATAAGGTTGG,0.397,0.135,-0.575,0.25,-0.915,1.2,1.02,0.684,-0.371,0.318
AGAATGAGGTTACCAAAGATCCGGGAAACGCTTG,1.58,2.04,-0.0971,1.33,-0.177,3.23,2.5,2.84,0.971,2.13
ATACCAAGGTGATCGGGAGGTCGTTGATACTAAC,1.36,0.921,0.848,1.34,0.329,1.55,0.591,0.404,0.193,0.12
AATCAAAGTTCACTAGGTAACGTAAGATTCAGCT,4.99,5.49,4.91,3.21,1.43,4.48,5.39,4.91,2.47,3.92
CGTCAATGTTCAACTAAGGTAACGTAAAGCACGC,0.964,0.0385,0.177,0.536,0.375,0.376,0.538,-0.0311,-0.0519,0.0418
TCTTGTAGATCAACAGGAGGTTACGAAAGATCGA,0.309,1.28,0.0638,0.991,-0.0897,1.55,0.26,1.65,2.53,1.91
ATCGAAAGGTCGTAAGGTGAGTATACAGAAAGGC,4.53,3.79,0.462,2.98,0.6,4.62,3.45,3.46,1.6,2.5
TCTCTTAGTTGAAGGGCAACCGACGAGTCCGTTT,0.776,1.01,0.193,0.945,0.697,1.06,-0.252,2.02,3.7,3.13
ACTGACGGGTCAACGAGGTTATAGCACGCGTATA,5.56,4.16,0.67,3.43,0.166,5.03,3.34,3.77,0.997,2.17
CTCGAAAGGTCGGCTGAGGTGAGTATACGGATAA,3.7,2.47,-0.364,1.86,-0.336,3.62,0.965,2.18,0.306,1.12
GCTATTAGATGAAAGGGCAACCGAATGATTCTCG,-0.0836,0.345,0.21,0.469,-0.27,2.46,3.72,5.46,4.56,5.76
TCTAGTTGGTCAAAGGGCACACACTCGAAATGCG,1.38,1.56,0.344,1.48,0.0761,4.28,8.25,7.85,7.7,8.57
TCTATTAGTTGAAGGGCAATCGACGAGTCCGTTT,0.797,0.889,0.341,0.908,0.176,0.795,0.0366,1.98,3.75,2.67
CCTCGGAGGACAGAAGGTTAGAGCTGTCCGCTTT,0.0561,0.0136,-0.236,-0.312,-1.14,-0.123,-0.506,-0.434,-0.944,-0.855
ATATGTAGGTTAGCTGGGGTCATTTAGACTAGGC,4.36,5.92,3.36,4.92,1.13,5.22,5.68,5.12,2.41,4.22
GCGACTGGGGCATCAGCAGGTAACCATAACTTAA,-0.303,-0.254,-0.127,0.0489,-0.791,0.658,0.905,0.685,-0.0973,0.285
CATCGGAGGACAACAGGAGGTCAGAGCTGCCAGA,1.42,2.43,2.12,1.91,-0.192,2.39,0.842,0.724,-0.516,0.267
ATATGTAGGTTAAGGGTCATTCACGTTGGTTCGC,5.72,4.91,2.96,4.5,1.26,6.49,11.8,9.66,9.95,11.2
TCGATTAGGTTAGGGGCATTCAGAATGGCGTCGA,0.719,0.542,0.0424,1.5,0.612,1.46,0.358,2.01,2.41,2.22
